Most compounds without a hit are left out; they make up all but 18% or so of the library.
TDP1 inh: blocks human tyrosyl-DNA phosphodiesterase 1; Potency, µM (highest dose often 130 µM), inactives show at the highest dose activity change, negative = inhibition, usual class: inhibitors; AID 485290; 350,000 tested, 0.28% active; recombinant TDP1, AlphaScreen DNA substrate cleavage; Q9NUW8; also: potency is read from the fitted curve at half-maximal effect; % is scaled to controls: 0 for no effect and ±100 for the full control effect; nearly all actives have a fitted effect of over 40% in size
Target sequence (Q9NUW8 whole entry, looked up): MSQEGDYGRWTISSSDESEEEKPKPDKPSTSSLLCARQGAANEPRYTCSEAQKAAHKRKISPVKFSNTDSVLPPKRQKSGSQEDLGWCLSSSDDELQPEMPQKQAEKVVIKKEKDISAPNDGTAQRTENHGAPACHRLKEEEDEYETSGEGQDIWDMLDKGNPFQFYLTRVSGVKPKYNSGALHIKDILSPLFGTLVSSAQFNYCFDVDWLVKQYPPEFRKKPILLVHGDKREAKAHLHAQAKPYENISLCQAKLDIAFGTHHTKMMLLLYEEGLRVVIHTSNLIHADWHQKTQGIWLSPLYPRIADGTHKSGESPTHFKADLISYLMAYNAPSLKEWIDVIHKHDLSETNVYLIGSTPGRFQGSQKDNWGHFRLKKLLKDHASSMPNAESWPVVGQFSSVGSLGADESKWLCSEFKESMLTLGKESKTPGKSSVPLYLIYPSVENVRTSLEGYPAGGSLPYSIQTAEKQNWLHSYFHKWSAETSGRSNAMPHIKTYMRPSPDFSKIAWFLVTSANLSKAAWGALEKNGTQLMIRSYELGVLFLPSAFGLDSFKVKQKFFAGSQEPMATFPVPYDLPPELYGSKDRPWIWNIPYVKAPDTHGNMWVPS
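Here, a 5' biotin and 3' phosphotyrosine-FITC DNA oligonucleotide reports Tdp1 activity: intact substrate bridges AlphaScreen beads, while cleavage leaves a 3' phosphate and drops signal. All incubations at room temperature.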
IL-1B inflam inh: inflammasome signaling inhibition, IL-1 beta readout; THP-1 LPS/ATP IL-1B secretion, AlphaLISA, 16 h; hits give low values; activity change, % at 57.5 µM; 360,000 tested, 4.7% active; AID 743279; in the data active = activity change below about -50%; inconclusive = mostly about -30% to -49%; also: % is scaled to controls: 0 for no effect and ±100 for the full control effect
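THP-1 cells pretreated 1 hr with compounds (up to 57.5 uM final), then stimulated with LPS (250 ng/mL final) plus ATP (1.25 mM final); secreted IL-1B measured by AlphaLISA after 16 hr, decreased signal indicating inhibition.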
DT40 TDP1 no CPT: qHTS for Inhibitors of human tyrosyl-DNA phosphodiesterase 1 (TDP1): qHTS in cells in absence of CPT. DT40 Tdp1-/- hTDP1 cells, no CPT, ATP luminescence, 48 h. Potency, µM (series often up to 46.2 µM), inactives show at the highest dose activity change, negative = growth inhibition, actives largely listed as inhibitors. 420,000 tested, 15% active; also: potency is read from the fitted curve at half-maximal effect; % is scaled to controls: 0 for no effect and ±100 for the full control effect; nearly all actives have a fitted effect of over 55% in size
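Compound effects on proliferation are scored in DT40 Tdp1-/-;hTDP1 cells in the absence of CPT. ATP levels (CellTiter-Glo luminescence) are recorded after a ≥48 hr, 37 °C incubation.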
TGFb inhibitor: inhibitors of TGF-b signaling | HepG2 CAGA-GFP TGF-b/SMAD3 reporter, GFP fluorescence, 18 h; TGF-beta stimulated, 500 pg/mL final | Potency, µM (highest dose often 46.1 µM), for the others: top-dose activity, negative = inhibition, hits mostly inhibitors | 410,000 tested, 1.2% active; also: potency is read from the fitted curve at half-maximal effect; % is scaled to controls: 0 for no effect and ±100 for the full control effect; nearly all actives have a fitted effect of over 65% in size
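Inhibition was scored as loss of TGF-beta-induced (500 pg/mL final, 18 hours, 37 degrees C) GFP in HEPG2 cells carrying a CAGA-GFP reporter, in DMEM with 1% FBS. Well GFP was summed per cell; Activity was normalised to unstimulated and stimulated DMSO wells, then concentration-response fitting.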
HepG2 viability: counter-screen for TGF-b inhibitors: cytotoxicity in HepG2 cells | Potency, µM (highest dose often 46.1 µM), inactives show at the highest dose activity change, negative = cytotoxicity, actives largely listed as cytotoxic | 410,000 tested, 0.76% active | HepG2 CAGA-GFP viability, ATP luminescence, 18 h; also: potency is read from the fitted curve at half-maximal effect
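CellTiter-Glo luminescence gave cytotoxicity after 18 hours at 37 degrees C. The cells were HepG2 CAGA-GFP in 1% FBS DMEM, stimulated with 500 pg/mL TGF-beta after compound addition. %Activity was normalised to no-cell wells (complete cell-killing) and DMSO (no toxicity), and curves were fitted and classified.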
TDP1 cell CPT: growth inhibition of DT40 Tdp1-/-;hTDP1 cells with camptothecin (screen for TDP1 inhibitors); chicken DT40 Tdp1-/-;hTDP1 cells + 20 nM CPT, ATP luminescence, 48 h; Potency, µM (doses to about 46.2 µM), for the others: top-dose activity change, negative = growth inhibition, most hits filed as inhibitors; 420,000 tested, 12% active; also: potency is read from the fitted curve at half-maximal effect; % is scaled to controls: 0 for no effect and ±100 for the full control effect; nearly all actives have a fitted effect of over 55% in size
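Cell growth measured by CellTiter-Glo luminescence after a minimum 48 h, 37 C compound exposure with 20 nM CPT in Tdp1-knockout DT40 cells stably expressing hTDP1, seeded 400/well; qHTS titration format.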
* = called active by the depositor; ? = inconclusive; / = no result given; [ ] = another dose, or the depositor's remark. Unless noted, calls follow the shape of the dose curve; as a rule, active = well fitted curve in the direction sought with a large enough effect; inconclusive = small, poorly fitted or top-dose-only effect, or another doubt; inactive = no such curve, though single readings can be large; an effect the other way counts as inactive or inconclusive.

SMILES | TDP1 inh | IL-1B inflam inh | DT40 TDP1 no CPT | TGFb inhibitor | HepG2 viability | TDP1 cell CPT
CCOC(=O)c1cnc(-n2nc(C)cc2C)nc1NC1CCCCC1 | 5.2% | -100.3* | 5.17µM* | ? | -33.8% | 4.61µM*
COc1ccc(C(C(=O)NC2CCCCC2)N(C(=O)c2ccco2)c2ccccc2OC)cc1 (centres undefined) | 2.3%[0.0935 µM] | -20.0 | 16.4µM* | -14.0% | 2.5% | ?
Cc1ccccc1N(CC(=O)NC1CCCCC1)C(=O)CNC(=O)c1cccs1 | 6.2%[0.0935 µM] | -6.6 | ? | -4.8% | -0.1% | -21.4%
CCC(C)[C@H](N)c1nnc(SCc2ccc(Cl)c(Cl)c2)o1 (some centres undefined) | 3.2% | / | / | 3.3% | -28.3% | /
CCOc1ccc(C(=O)NCCc2sc(-c3cccc(F)c3)nc2C)cc1OCC | 1.8% | / | ? | 6.2% | -8.2% | 18.4µM*
CSc1ccc(/C=C/C(=O)c2ccc(O)cc2)cc1 | 2.6% | -79.4* | -84.4% | ? | -60.0% | 18.4µM*
COc1ccccc1-c1cc(C(=O)Nc2sc3c(c2C#N)CCC(C)C3)c2ccccc2n1 (centres undefined) | 2.6% | -7.5 | ? | 1.5% | 20.0% | ?
O=C(Nc1ccc(OC(F)F)cc1)c1cc[n+]([O-])cc1 | 0.0% | 18.1 | -24.5% | 11.8% | 7.7% | 9.2%
O=C(NCCS(=O)(=O)N1CCN(c2ccccc2F)CC1)c1cccs1 | / | -3.9 | 1.4% | -6.5% | -28.2% | -16.2%
CCOC(=O)c1cnc(-n2nc(C)cc2C)nc1Nc1ccc2c(c1)OCO2 | -4.0% | / | / | / | / | /
COc1ccc(Cc2c(-c3cccc(Br)c3)nc3c(C)cc(Br)cn23)c(C)c1 | / | 7.8 | ? | -23.1% | -11.8% | ?
Cc1ccc(OCCN2CCC2(C)C(=O)NCc2cccc3ccccc23)cc1 (centres undefined) | / | -11.1 | ? | ? | -13.1% | ?
Cc1ccc(NC(=O)Cn2c(=O)n(CC(=O)NCCc3ccccc3)c(=O)c3ccccc32)cc1C | 0.0%[12.3 µM] | / | 3.26µM* | 11.3% | 1.9% | ?
COc1ccc(S(=O)(=O)/N=C2/C=CC(=O)C(C)=C2C)cc1 | 6.2% | 49.7 | 1.64µM* | -2.6% | 2.8% | 1.84µM*
O=C(N/N=C/C=C/c1ccccc1)C1CC1c1ccccc1 (centres undefined) | 2.5% | -11.3 | 11.6µM* | -1.0% | -2.6% | 18.4µM*
COc1cc(OC)c2c(=O)cc(-c3ccccc3)oc2c1 | 2.6% | -23.1 | ? | -9.4% | -38.9% | 20.6µM*
O=C(Nc1ccc(-n2ccc(C(F)(F)F)n2)cc1)Nc1cccc(Cl)c1 | 0.0% | / | / | / | / | /
Cc1nn(-c2ccc3ccccc3c2)c(=O)c2ccccc12 | 0.0% | 44.4 | 16.4µM* | -16.5% | -20.8% | ?
N#Cc1c(N2CCOCC2)nc(-c2ccco2)c2c1CCCC2 | / | -77.6* | ? | -19.0% | -9.5% | ?
O=C(NCCNC(=O)c1ccccn1)c1ccc(-c2ccccc2)cc1 | / | -1.5 | 20.6µM* | 8.5% | -2.4% | -7.6%
